Experimental data published in the supplement of paper PMC11732987, “Enantioselective OTUD7B fragment discovery through chemoproteomics screening and high-throughput optimisation” (Communications Chemistry, 2025).
Values without a mark were called inactive.

How the values were obtained:
Test in all cases: log2 ratio of Biotin-Ahx-Ub-VS probe labelling (fragment/DMSO); higher = less target engagement (more negative = stronger competition), active = hit call of the paper (q ≤ 0.05, log2 ratio ≤ -1)
Details in all cases: compound concentration: 200 uM; treatment time: 3 h
USP19 = target: T1, USP19 (UniProt O94966)
T1 sequence (whole entry): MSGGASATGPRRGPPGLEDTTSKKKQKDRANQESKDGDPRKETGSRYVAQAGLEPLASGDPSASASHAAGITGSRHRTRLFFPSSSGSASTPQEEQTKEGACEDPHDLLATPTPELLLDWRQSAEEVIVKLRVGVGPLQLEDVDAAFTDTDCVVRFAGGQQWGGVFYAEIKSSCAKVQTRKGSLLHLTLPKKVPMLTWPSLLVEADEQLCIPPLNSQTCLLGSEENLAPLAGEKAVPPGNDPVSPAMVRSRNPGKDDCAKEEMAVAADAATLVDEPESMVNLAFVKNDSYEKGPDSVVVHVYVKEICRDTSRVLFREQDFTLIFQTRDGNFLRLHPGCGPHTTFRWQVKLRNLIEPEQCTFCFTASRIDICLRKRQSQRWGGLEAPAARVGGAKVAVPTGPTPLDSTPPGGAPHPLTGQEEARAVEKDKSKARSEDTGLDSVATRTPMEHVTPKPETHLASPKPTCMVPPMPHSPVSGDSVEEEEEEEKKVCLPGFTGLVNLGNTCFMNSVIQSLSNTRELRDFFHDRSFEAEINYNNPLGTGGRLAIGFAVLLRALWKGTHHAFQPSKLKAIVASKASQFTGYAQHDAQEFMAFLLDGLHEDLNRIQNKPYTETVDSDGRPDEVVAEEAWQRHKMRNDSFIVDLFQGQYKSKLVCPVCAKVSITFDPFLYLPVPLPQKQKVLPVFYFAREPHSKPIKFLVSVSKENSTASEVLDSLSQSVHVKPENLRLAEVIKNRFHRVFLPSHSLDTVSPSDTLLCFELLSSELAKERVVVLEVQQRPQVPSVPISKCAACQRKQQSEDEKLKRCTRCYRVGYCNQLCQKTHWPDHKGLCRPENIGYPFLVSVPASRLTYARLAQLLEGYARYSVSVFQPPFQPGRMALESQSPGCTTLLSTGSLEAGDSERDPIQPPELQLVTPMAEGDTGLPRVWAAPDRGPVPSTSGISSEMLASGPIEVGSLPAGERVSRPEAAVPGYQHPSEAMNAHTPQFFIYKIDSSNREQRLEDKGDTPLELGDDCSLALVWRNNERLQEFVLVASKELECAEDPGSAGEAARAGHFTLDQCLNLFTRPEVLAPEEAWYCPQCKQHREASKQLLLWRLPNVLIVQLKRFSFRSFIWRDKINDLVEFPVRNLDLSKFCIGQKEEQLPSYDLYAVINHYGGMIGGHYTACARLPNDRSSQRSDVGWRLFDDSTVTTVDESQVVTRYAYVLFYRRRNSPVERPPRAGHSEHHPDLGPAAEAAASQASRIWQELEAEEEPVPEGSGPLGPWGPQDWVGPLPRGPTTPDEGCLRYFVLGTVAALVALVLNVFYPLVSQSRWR
Summary of the method: (§1)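 Global-median-normalised Spectronaut label-free quantities were compared by unpaired t-test, and values are average log2 ratios of fragment over vehicle. Only proteins with ≥2 unique peptides were used. HEK293T lysate (495 µg per sample) was treated in triplicate with fragment at 200 µM or vehicle for 3 h and then with Biotin-Ahx-Ub-VS at 0.5 µM final for 1 h. Labelled DUBs were then NeutrAvidin-enriched, digested with LysC and trypsin, and run by diaPASEF LC-MS/MS.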

USP22 = target: T2, USP22 (UniProt Q9UPT9)
T2 sequence (whole entry): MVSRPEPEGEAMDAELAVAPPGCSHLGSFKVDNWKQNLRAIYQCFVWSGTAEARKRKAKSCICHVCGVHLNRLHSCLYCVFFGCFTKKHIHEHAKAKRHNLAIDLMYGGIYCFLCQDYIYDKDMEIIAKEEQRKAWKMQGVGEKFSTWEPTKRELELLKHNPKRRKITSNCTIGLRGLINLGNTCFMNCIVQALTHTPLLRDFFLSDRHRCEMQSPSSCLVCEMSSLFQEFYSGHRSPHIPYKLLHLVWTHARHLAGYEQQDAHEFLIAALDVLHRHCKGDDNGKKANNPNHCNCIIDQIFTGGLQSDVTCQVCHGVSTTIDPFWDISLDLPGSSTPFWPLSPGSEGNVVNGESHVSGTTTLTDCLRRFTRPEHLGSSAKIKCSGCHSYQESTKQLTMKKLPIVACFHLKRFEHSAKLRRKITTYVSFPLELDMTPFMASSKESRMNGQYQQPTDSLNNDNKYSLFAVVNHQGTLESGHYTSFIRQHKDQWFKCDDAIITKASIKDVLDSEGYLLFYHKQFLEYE
Summary of the method: as §1

USP24 = USP24 (UniProt Q9UPU5)
Chain of USP24 (Q9UPU5 whole entry): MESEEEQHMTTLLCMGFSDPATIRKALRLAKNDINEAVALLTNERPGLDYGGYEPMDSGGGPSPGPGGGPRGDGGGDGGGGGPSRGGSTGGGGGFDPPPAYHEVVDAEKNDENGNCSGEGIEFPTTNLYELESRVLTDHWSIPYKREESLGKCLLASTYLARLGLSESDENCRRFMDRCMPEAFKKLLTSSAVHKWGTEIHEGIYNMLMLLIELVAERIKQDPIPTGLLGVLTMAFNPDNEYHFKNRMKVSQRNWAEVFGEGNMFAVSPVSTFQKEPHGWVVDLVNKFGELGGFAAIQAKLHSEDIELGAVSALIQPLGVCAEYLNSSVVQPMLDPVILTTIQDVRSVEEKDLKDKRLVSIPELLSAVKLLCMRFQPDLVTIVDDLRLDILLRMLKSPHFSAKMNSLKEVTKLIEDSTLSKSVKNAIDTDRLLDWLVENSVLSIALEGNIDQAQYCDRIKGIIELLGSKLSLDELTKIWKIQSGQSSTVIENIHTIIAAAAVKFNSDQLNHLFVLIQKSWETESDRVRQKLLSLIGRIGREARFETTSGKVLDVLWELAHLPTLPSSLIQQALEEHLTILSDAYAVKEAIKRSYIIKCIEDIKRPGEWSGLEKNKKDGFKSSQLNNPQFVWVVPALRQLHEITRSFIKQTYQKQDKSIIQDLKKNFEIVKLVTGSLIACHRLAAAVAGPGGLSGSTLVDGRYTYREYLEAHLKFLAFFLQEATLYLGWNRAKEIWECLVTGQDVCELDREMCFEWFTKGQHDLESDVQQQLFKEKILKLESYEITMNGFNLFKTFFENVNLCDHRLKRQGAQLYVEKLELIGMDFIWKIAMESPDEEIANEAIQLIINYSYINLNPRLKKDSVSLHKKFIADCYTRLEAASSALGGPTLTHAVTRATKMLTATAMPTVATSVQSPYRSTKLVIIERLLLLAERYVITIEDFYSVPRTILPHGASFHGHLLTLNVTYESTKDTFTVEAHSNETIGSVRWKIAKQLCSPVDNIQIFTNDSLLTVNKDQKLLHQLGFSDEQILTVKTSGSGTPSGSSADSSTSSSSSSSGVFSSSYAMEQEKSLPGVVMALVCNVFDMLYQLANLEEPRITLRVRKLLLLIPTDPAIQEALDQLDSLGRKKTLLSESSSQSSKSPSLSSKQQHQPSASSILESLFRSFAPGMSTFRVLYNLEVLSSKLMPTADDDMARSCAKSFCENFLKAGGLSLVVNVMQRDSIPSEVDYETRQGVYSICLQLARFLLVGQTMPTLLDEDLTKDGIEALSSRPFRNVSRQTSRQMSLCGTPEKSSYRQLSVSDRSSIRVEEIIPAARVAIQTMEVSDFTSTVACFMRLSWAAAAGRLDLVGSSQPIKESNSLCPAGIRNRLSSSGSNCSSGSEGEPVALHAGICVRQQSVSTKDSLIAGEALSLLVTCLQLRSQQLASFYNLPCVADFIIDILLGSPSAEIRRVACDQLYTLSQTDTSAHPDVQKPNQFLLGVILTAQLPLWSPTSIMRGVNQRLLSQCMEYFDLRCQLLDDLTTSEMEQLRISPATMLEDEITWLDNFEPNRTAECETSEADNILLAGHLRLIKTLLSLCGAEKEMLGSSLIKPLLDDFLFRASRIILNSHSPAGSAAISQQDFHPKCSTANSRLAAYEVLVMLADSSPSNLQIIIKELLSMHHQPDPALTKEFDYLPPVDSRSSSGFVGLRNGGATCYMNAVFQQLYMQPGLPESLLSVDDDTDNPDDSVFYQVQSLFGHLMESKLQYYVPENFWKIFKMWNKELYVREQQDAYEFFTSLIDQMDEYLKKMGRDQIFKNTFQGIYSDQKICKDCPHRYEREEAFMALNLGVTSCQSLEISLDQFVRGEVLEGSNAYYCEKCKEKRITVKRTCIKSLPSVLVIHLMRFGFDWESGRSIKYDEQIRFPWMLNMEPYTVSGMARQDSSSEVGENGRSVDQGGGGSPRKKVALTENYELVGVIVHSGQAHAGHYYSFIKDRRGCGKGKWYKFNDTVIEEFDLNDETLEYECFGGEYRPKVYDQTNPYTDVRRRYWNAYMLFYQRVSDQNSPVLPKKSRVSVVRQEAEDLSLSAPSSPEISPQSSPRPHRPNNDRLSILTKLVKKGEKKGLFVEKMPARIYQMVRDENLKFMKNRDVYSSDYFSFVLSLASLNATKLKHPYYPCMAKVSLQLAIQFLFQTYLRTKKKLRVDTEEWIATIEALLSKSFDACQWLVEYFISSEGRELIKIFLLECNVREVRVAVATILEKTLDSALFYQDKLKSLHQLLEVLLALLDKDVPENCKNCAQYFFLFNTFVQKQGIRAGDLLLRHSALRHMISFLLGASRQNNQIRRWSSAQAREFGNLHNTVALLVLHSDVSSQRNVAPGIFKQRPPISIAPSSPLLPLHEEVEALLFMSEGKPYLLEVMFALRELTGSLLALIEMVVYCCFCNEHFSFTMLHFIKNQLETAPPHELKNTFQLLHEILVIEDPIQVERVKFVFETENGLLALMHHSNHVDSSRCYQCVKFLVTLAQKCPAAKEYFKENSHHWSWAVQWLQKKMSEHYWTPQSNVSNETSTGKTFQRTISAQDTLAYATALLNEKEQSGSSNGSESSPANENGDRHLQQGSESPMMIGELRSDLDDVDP
Summary of the method: as §1

USP25 = target: T3, USP25 (UniProt Q9UHP3)
T3 sequence (whole entry): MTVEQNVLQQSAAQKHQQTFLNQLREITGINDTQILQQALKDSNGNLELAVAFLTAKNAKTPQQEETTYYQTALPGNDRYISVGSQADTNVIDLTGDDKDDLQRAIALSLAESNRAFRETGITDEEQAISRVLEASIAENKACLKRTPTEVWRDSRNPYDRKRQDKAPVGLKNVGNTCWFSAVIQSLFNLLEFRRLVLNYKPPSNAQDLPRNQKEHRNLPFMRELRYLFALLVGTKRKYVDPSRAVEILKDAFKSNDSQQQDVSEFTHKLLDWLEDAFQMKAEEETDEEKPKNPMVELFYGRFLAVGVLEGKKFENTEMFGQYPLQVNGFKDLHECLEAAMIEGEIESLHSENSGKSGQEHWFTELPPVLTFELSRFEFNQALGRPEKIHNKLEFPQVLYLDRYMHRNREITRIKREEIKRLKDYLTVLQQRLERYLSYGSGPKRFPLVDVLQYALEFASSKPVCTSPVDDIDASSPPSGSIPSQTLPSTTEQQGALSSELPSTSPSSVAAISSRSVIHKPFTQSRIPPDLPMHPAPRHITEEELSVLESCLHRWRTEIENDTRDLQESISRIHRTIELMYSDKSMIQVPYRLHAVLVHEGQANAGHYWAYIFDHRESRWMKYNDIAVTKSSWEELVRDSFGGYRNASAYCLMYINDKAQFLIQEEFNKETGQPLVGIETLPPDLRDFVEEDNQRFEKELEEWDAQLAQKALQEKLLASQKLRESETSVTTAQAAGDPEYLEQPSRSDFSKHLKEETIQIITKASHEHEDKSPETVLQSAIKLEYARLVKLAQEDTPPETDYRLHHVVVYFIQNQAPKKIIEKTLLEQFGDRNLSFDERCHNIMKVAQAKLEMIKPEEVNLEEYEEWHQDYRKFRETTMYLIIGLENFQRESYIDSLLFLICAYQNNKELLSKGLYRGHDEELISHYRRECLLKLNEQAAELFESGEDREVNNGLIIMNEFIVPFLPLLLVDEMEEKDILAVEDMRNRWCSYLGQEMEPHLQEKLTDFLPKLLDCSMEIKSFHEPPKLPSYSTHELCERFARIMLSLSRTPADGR
Summary of the method: as §1

USP28 = target: T4, USP28 (UniProt Q96RU2)
T4 sequence (whole entry): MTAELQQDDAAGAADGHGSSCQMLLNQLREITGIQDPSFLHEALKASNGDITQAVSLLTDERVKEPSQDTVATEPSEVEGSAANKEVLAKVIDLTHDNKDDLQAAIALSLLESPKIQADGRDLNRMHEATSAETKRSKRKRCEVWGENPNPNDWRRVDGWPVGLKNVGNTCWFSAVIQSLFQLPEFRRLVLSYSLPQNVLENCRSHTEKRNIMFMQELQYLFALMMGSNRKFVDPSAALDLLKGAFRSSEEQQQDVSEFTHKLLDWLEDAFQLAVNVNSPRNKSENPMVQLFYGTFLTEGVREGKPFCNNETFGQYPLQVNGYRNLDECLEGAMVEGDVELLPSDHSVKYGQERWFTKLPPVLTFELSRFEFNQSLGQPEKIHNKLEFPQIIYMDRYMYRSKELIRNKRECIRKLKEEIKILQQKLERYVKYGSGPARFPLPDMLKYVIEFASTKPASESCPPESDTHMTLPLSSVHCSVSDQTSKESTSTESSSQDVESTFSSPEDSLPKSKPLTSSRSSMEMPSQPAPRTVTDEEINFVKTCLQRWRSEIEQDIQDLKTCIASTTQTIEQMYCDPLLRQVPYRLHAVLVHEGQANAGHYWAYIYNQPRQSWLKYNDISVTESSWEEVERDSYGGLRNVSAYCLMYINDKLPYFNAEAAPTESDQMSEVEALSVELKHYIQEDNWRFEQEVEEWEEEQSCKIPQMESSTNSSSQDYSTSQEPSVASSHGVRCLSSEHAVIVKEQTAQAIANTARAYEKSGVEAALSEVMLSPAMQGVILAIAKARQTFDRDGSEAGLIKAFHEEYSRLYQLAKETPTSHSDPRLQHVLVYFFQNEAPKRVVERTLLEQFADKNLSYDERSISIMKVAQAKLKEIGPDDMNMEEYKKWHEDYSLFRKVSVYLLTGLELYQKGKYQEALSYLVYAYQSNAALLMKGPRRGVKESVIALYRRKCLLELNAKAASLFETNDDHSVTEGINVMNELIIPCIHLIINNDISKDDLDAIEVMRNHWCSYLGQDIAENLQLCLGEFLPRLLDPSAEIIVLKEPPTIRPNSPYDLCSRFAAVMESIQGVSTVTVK
Summary of the method: as §1

**Q.** How did the “log2 ratio of Biotin-Ahx-Ub-VS probe labelling” value (shortened to “log2 ratio”) (USP19) turn out when `O=C(CCl)Nc1cc(Cl)ccc1-n1cncn1` was run?
**A.** The value was -0.987.

**Q.** And the “log2 ratio” value (USP22)?
**A.** The value was -0.15.

**Q.** And the “log2 ratio” value (USP24)?
**A.** The value was -1.34 (active).

**Q.** And the “log2 ratio” value (USP25)?
**A.** Its value is -1.65 (active).

**Q.** What about the “log2 ratio” value (USP28) of the same molecule?
**A.** Its value is -2.34 (active).
